Measured values from PubChem BioAssay (Tox21).
Records with an inconclusive call do not appear. The source made the active and inactive calls. Unless noted, calls come from the whole dose curve.

Experiments:
[1] = Nuclear factor erythroid 2-related factor 2/antioxidant responsive element (Nrf2/ARE) small molecule agonists: luciferase reporter gene qHTS assay in human keratinocytes (AID 1919969); note: nearly all actives have a fitted effect of over 35% in size
[2] = target: Gonadotropin-releasing hormone receptor (Homo sapiens) (UniProt P30968); experiment: Human gonadotropin-releasing hormone receptor (GnRHR) small molecule agonists, calcium flux assay in GnRHR-HEK293 cells (AID 1920063); note: nearly all actives have a fitted effect of over 35% in size
How it was run: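 Fluorescence kinetics (480 nm excitation, 540 nm emission; 3 min, 1 s steps) report calcium mobilisation in human GnRHR-HEK293 cells in agonist mode. Dye incubation: 1 h, 37 C.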

[3] = target: KiSS-1 receptor (Homo sapiens) (UniProt Q969F8); experiment: Human kisspeptin (KISS1R) small molecule agonists, calcium flux assay in KISS1R-HEK293 cells (AID 1920064; active = well fitted activation curve with a large enough effect in the repeat runs)
How it was run: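 Measures KISS1R agonism through calcium-sensitive dye fluorescence in stably transfected HEK293 cells, read for 3 min after pin-tool compound delivery; 15-point titrations in triplicate.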

[4] = G protein-coupled receptor (GPCR) small molecule agonists, calcium flux assay: HEK293 wild type cell line counter screen (AID 1920065)
How it was run: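 Readout: fluorescence at 480 nm excitation/540 nm emission, sampled at 1 s intervals for 3 min. Cells had been cultured 18 h, then dye-loaded 1 h at 37 C before compound or ATP addition.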

[5] = p53 small molecule agonists, cell-based qHTS assay with human liver microsomes (AID 1963577)
How it was run: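 p53RE-bla cells, 4,000/well, compound added after 5 h, with human liver microsomes 0.5 mg/mL and NADPH 0.5 mg/mL final; 16 h at 37 C, then LiveBLAzer 2 h RT, fluorescence.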

[6] = p53 small molecule agonists, cell-based qHTS assay with rat liver microsomes (AID 1963578)
How it was run: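 p53RE-bla cells, 4,000/well, pre-incubated 5 h, then given compounds plus rat liver microsomes (0.5 mg/mL final) and NADPH (0.5 mg/mL final). Incubation 16 h at 37 C; beta-lactamase reporter read by LiveBLAzer fluorescence after 2 h at room temperature.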

[7] = p53 small molecule agonists, cell-based qHTS assay with human liver microsomes: qHTS cell viability counter screen (AID 1963579); note: nearly all actives have a fitted effect of over 45% in size
How it was run: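 p53RE-bla cells, 4,000/well, dosed 5 hours after plating, with human liver microsomes (0.5 mg/mL final) plus NADPH (0.5 mg/mL final), 16 hours at 37 C. Viability read as CellTiter-Glo luminescence after 30 min at room temperature.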

[8] = p53 small molecule agonists, cell-based qHTS assay with rat liver microsomes: qHTS cell viability counter screen (AID 1963580); note: nearly all actives have a fitted effect of over 45% in size
How it was run: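 HCT-116 p53RE-bla, 4,000 cells/well, 5 h pre-incubation; cpd + rat liver microsomes 0.5 mg/mL + NADPH 0.5 mg/mL (final); 16 h, 37 C; CellTiter-Glo, 30 min RT; luminescence.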

[9] = p53 small molecule agonists, cell-based qHTS assay: qHTS cell viability counter screen (AID 1963581); note: nearly all actives have a fitted effect of over 45% in size
How it was run: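 In the same plates used for the p53 bla reporter, HCT-116 cells given compounds for 16 h at 37 C received CellTiter-Glo; luminescence was recorded 30 min later at room temperature.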

[10] = p53 small molecule agonists, cell-based qHTS assay (AID 1963582; active = well fitted activation curve with a large enough effect in the signal ratio in the repeat runs, not every such curve was filed as active; the % refers to the signal ratio)
How it was run: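 Compounds are pin-transferred in DMSO onto p53RE-bla cells and incubated 16 h at 37 C. The B/G FRET beta-lactamase substrate is then applied for 2 h at RT and fluorescence recorded.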

[11] = target: 5-hydroxytryptamine receptor 2A (Homo sapiens) (UniProt P28223); experiment: 5-hydroxytryptamine receptor 2A (HTR2A) small molecule antagonists, cell-based qHTS assay (AID 1963586); note: nearly all actives have a fitted effect of over 45% in size
How it was run: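 Antagonist-mode intracellular calcium assay: DOI (4 nM) added after 5 min compound pre-incubation at room temperature to dye-loaded HTR2A-CHO cells. Fluorescence followed for 3 min, sampled every second.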

[12] = target: 5-hydroxytryptamine receptor 2A (Homo sapiens) (UniProt P28223); experiment: 5-hydroxytryptamine receptor 2A (HTR2A) small molecule agonists, cell-based qHTS assay (AID 1963587); note: nearly all actives have a fitted effect of over 30% in size
How it was run: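 Kinetic calcium-flux fluorescence (2 min, 1 sec intervals) after compound addition in agonist mode. HTR2A-CHO cells were cultured 18 h, then dye-loaded 1 h at 37 C.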

[13] = target: Muscarinic acetylcholine receptor M1 (Homo sapiens) (UniProt P11229); experiment: Cholinergic receptor muscarinic 1 (CHRM1) small molecule agonists, cell-based qHTS assay (AID 1963589); note: nearly all actives have a fitted effect of over 35% in size
How it was run: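 Each compound was tested at 15 concentrations across three independent runs on dye-loaded CHO cells stably expressing human CHRM1, reading intracellular calcium fluorescence kinetically at 1 sec intervals.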

[14] = cAMP Responsive Elements (CRE) small molecule agonists, cell-based qHTS assay (AID 1963590)
How it was run: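 Cell line: CRE-bla HEK 293T; medium DMEM/10% dialyzed FBS/0.1 mM NEAA/1 mM pyruvate/25 mM HEPES; 3 h compound exposure; beta-lactamase FRET readout after 2 h substrate loading at RT.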

[15] = target: Beta-2 adrenergic receptor (Homo sapiens) (UniProt P07550); experiment: Adrenergic beta2 receptor (ADRB2) small molecule antagonists, cell-based qHTS assay (AID 1963592); note: series mostly up to about 92 µM; nearly all actives have a fitted effect of over 50% in size
How it was run: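 Cells (CHO, stable ADRB2 overexpression) incubated 18-20hr at 37C; compounds added from DMSO; agonist mix (1nM isoproterenol, 100uM IBMX, 25uM Ro-20-1724) added; 0.5hr RT; d2-cAMP and anti-cAMP-cryptate added; 1hr RT; 665/615 nm read.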

[16] = target: D(2) dopamine receptor (Homo sapiens) (UniProt P14416); experiment: Dopamine D2 receptor (DRD2) small molecule agonists, cell-based qHTS assay (AID 1963594); note: nearly all actives have a fitted effect of over 35% in size
How it was run: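 cAMP accumulation in DRD2-HEK293 cells measured by HTRF after 1 h detection; compounds added 10 min before NKH477 (200nM […]) forskolin-analogue stimulation, 30 min at room temperature, with Ro20-1724 present at 0.1 mM final.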

[17] = target: D(2) dopamine receptor (Homo sapiens) (UniProt P14416); experiment: Dopamine D2 receptor (DRD2) small molecule antagonists, cell-based qHTS assay (AID 1963595; active = well fitted inhibition curve with a large enough effect in the signal ratio in the repeat runs, with a control signal flat; the % refers to the signal ratio)
How it was run: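 Human DRD2 antagonist qHTS measuring cAMP by HTRF. The cells are exposed to compound for 10 min, then to NKH477 (200 nM) and quinpirole (12 nM) for 30 min at RT, with Ro20-1724 (0.1 mM) present throughout.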

[18] = target: Muscarinic acetylcholine receptor M1 (Homo sapiens) (UniProt P11229); experiment: Cholinergic receptor muscarinic 1 (CHRM1) small molecule antagonists, cell-based qHTS assay (AID 1963588); note: nearly all actives have a fitted effect of over 40% in size; note: potency is the fitted concentration of half-maximal effect
How it was run: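 CHRM1-CHO calcium-flux assay, antagonist mode. Cells were seeded 18 h, dye-loaded 1 h at 37 C and given compound for 5 min at RT, then acetylcholine was added at 50nM. FDSS fluorescence was read 3 min; 15 concentrations, three runs.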

[19] = cAMP Responsive Elements (CRE) small molecule antagonists, cell-based qHTS assay (AID 1963591; active = well fitted inhibition curve with a large enough effect in the signal ratio in the repeat runs, not every such curve was filed as active; the % refers to the signal ratio)
How it was run: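 Inhibition of NKH477-driven (0.25 uM final) CRE-beta-lactamase signal in HEK293T cells, 3 h compound exposure at 37 °C, detected by FRET substrate fluorescence.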

[20] = target: Beta-2 adrenergic receptor (Homo sapiens) (UniProt P07550); experiment: Adrenergic beta2 receptor (ADRB2) small molecule agonists, cell-based qHTS assay (AID 1963593);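 note: CHO cells stably overexpressing human ADRB2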
How it was run: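 CHO cells stably over-expressing ADRB2 were plated overnight at 37C, then dosed with compounds plus a stimulation mix containing 100uM IBMX and 25uM Ro-20-1724 for 0.5hr at room temperature. cAMP was measured by HTRF competition, 1hr.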
% is set by controls: 0 for no effect and ±100 for the full control effect.

D(2) dopamine receptor (Homo sapiens), sequence (P14416 whole entry, looked up): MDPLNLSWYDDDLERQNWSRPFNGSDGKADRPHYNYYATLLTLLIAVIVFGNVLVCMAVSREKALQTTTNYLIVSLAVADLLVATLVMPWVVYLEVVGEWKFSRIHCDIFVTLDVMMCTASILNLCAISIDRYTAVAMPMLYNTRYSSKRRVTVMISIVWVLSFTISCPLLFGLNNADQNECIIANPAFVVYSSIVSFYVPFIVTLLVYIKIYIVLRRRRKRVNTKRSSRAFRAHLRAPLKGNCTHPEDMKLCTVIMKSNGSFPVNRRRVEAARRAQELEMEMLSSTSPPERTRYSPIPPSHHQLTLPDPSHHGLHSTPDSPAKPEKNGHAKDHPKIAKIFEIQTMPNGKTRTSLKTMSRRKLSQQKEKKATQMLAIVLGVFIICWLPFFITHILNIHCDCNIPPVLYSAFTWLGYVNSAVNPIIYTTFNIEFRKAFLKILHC
Muscarinic acetylcholine receptor M1 (Homo sapiens), sequence (P11229 whole entry, looked up): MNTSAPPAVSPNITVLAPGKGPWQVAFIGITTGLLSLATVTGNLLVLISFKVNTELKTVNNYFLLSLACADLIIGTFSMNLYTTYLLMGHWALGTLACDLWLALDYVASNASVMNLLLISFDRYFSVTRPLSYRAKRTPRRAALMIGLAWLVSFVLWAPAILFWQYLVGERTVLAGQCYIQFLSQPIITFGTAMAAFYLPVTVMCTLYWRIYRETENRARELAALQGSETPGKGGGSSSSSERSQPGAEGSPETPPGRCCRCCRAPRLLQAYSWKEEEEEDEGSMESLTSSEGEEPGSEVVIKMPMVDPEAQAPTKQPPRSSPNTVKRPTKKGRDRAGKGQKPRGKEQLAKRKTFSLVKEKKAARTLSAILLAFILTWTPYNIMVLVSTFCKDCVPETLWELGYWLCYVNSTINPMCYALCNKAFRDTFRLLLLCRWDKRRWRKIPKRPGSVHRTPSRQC
Gonadotropin-releasing hormone receptor (Homo sapiens), sequence (P30968 whole entry, looked up): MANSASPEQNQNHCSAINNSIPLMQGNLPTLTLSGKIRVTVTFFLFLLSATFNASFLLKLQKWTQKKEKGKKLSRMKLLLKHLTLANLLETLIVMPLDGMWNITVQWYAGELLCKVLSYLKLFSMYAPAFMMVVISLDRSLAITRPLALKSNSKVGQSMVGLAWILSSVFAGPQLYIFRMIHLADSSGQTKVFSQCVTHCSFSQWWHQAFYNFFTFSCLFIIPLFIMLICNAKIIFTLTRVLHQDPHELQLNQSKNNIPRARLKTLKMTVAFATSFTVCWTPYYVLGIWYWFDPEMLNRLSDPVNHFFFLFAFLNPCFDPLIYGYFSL
5-hydroxytryptamine receptor 2A (Homo sapiens), sequence (P28223 whole entry, looked up): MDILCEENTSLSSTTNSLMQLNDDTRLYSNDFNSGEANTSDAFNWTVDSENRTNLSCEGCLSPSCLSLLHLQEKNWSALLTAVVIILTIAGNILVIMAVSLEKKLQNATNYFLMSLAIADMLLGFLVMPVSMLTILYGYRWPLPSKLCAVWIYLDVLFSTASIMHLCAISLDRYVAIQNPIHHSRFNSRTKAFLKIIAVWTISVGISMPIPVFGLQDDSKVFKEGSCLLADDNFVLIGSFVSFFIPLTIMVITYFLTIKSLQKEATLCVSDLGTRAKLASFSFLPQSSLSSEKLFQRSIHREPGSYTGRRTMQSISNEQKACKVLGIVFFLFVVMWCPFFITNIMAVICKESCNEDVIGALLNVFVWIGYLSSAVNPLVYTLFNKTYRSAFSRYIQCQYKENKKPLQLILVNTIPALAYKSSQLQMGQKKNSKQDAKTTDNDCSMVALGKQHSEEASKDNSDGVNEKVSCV
KiSS-1 receptor (Homo sapiens), sequence (Q969F8 whole entry, looked up): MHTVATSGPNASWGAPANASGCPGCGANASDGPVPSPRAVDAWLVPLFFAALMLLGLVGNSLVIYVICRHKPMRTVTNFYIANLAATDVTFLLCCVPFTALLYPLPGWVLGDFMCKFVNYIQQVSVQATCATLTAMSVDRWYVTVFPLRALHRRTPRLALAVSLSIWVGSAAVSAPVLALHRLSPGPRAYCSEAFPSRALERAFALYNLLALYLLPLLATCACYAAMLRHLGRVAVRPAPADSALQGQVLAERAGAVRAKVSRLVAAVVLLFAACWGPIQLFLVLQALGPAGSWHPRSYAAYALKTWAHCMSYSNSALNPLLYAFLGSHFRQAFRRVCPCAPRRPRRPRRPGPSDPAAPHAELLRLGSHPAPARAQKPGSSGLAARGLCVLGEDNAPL
Beta-2 adrenergic receptor (Homo sapiens), sequence (P07550 whole entry, looked up): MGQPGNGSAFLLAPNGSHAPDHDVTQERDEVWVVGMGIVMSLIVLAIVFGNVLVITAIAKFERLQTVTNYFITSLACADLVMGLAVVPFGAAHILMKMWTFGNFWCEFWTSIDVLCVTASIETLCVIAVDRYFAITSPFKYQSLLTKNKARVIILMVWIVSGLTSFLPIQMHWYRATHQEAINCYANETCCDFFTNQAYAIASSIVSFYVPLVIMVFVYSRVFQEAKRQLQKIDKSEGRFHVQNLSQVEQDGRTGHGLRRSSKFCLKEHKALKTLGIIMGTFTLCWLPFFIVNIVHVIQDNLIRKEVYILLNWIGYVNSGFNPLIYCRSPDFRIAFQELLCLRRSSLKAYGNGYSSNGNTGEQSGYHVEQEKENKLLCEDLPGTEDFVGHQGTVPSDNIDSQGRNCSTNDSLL

C=C(C)CCO
inactive: Potency [1] | Potency [2] | outcome [3] | outcome [4] | Potency [5] | Potency [6] | Potency [7] | Potency [8] | Potency [9] | Potency [10] | Potency [11] | Potency [12] | Potency [13] | Potency [14] | Potency [15] | Potency [16] | Potency [17]

CCC(C)(C)C(=O)O
inactive: Potency [1] | Potency [2] | outcome [3] | outcome [4] | Potency [5] | Potency [6] | Potency [7] | Potency [8] | Potency [9] | Potency [10] | Potency [11] | Potency [18] | Potency [14] | Potency [19] | Potency [15] | Potency [16] | Potency [17]

BrC/C=C/CBr
inactive: activity, positive = activation [1] -2.5% [at 19 µM] | activity change [2] 0.305% [at 11.8 µM, stronger effect = higher value] | activation [3] -0.639% [at 15.8 µM] | activation [4] 0.681% [at 11.8 µM] | activation [5] -4.84% [at 13.5 µM] | activation [6] -1.81% [at 13.6 µM] | activity change, negative = cytotoxicity [7] -4.11% [at 13.5 µM] | activity change, negative = cytotoxicity [8] -2.57% [at 13.5 µM] | activity change, negative = cytotoxicity [9] -2.07% [at 13.5 µM] | activity, negative = inhibition [11] -12.9% [at 12.7 µM] | activation [12] -0.944% [at 15.9 µM] | activity, negative = inhibition [18] -3.79% [at 12.6 µM] | activation [13] 1.37% [at 15.8 µM] | activation [14] -0.306% [at 19 µM] | activity change, negative = inhibition [19] -2.76% [at 18.9 µM] | activity change, negative = inhibition [15] -26% [at 19 µM] | Potency [20] | activation [16] -0.205% [at 19 µM] | activity change, negative = inhibition [17] 7.87% [at 18.9 µM]

Cc1cccc(C)n1
inactive: Potency [1] | Potency [2] | outcome [3] | outcome [4] | Potency [5] | Potency [6] | Potency [7] | Potency [8] | Potency [9] | Potency [10] | Potency [11] | Potency [12] | Potency [13] | Potency [14] | Potency [19] | Potency [15] | Potency [16] | Potency [17]

CC(=O)CC(C)C
inactive: Potency [1] | Potency [2] | outcome [3] | outcome [4] | Potency [5] | Potency [6] | Potency [7] | Potency [8] | Potency [9] | Potency [10] | Potency [12] | Potency [18] | Potency [13] | Potency [14] | Potency [19] | Potency [15] | Potency [20]

CCCCOCC(C)O (stereo unspecified)
inactive: Potency [1] | Potency [2] | outcome [3] | outcome [4] | Potency [5] | Potency [6] | Potency [7] | Potency [8] | Potency [9] | Potency [10] | Potency [11] | Potency [12] | Potency [18] | Potency [13] | Potency [14] | Potency [19] | Potency [15] | Potency [16] | Potency [17]

CN1CCCN=C1COC(=O)C(O)(c1ccccc1)C1CCCCC1 (stereo unspecified)
active: Potency [18] 0.0116 µM
inactive: Potency [1] | Potency [2] | outcome [3] | outcome [4] | Potency [5] | Potency [6] | Potency [7] | Potency [8] | Potency [9] | Potency [10] | Potency [11] | Potency [12] | Potency [13] | Potency [19] | Potency [15] | Potency [20] | Potency [16] | Potency [17]
